Bioassay records deposited in PubChem BioAssay by National Center for Advancing Translational Sciences (NCATS).
IMPase cell inh = membrane-permeable compound that blocks inositol monophosphatase; CHO-M1 cells, IP1 accumulation, HTRF TR-FRET ratio; inhibition (IP1 accumulation), % at 46.1 µM; 120,000 tested, under 10 active; P97697; active means well fitted curve in the direction sought with a large enough effect in the signal ratio, not every such curve was filed as active; inconclusive means small, poorly fitted or top-dose-only effect, or a change in a side signal; inactive means no such curve, though single readings can be large or run the other way; the % refers to the signal ratio;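 further: cells stimulated with carbachol in lithium chloride buffer; higher means more IMPase inhibition seen as more IP1 and lower FRET ratio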
Target sequence (P97697 whole entry, looked up): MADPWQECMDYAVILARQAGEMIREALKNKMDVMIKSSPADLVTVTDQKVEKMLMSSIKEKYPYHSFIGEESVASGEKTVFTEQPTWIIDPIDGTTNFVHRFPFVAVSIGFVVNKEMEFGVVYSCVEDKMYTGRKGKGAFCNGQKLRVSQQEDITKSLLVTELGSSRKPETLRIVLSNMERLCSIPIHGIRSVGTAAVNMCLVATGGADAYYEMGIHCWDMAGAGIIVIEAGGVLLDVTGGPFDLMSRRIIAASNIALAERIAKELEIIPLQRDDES
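CHO-M1, 2000 cells/well, cultured 16–30 h; cpd up to 46 uM; carbachol (50 uM solution, stimulation buffer w/ 50 mM LiCl, pH 7.4), 30 min 37C; IP-One TR-FRET, 10 min RT; Ex 320/Em 665, 620; Hill-fit AC50.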
PNC assembly inh = inhibitors of perinucleolar compartment assembly; PC3M PTB-GFP, PNC prevalence imaging, 16 h; hits give low values; activity change (PNC), negative = inhibition, % at 10 µM; hit rate 3.1% among 140,000;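 active means readout at or below -70, meaning at least 70% loss of cells showing the perinucleolar compartment, a nuclear body marking cancer cells; inconclusive means readout between -30 and a set limit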
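PC3M cells stably expressing PTB-GFP, 750–1000 cells/well, treated 16 h at 37 °C with compound (23 nl of library stock), in duplicate. After paraformaldehyde fixation and Hoechst stain, imaged at 20x; PNC prevalence scored by image analysis.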
ALDH1A1 block = ALDH1A1 (human) enzyme inhibition. AID 1030. Purified ALDH1A1, NADH fluorescence, propionaldehyde substrate. P00352. Potency, µM (top dose mostly 75.3 µM), most hits filed as inhibitors. hit rate 7.3% among 220,000
HPGD block = inhibitors of human 15-hydroxyprostaglandin dehydrogenase (HPGD); AID 894; Potency, µM, hits mostly inhibitors; purified HPGD, NADH fluorescence kinetic, PGE2 substrate; P15428; hit rate 4.3% among 150,000
Target sequence (P15428 whole entry, looked up): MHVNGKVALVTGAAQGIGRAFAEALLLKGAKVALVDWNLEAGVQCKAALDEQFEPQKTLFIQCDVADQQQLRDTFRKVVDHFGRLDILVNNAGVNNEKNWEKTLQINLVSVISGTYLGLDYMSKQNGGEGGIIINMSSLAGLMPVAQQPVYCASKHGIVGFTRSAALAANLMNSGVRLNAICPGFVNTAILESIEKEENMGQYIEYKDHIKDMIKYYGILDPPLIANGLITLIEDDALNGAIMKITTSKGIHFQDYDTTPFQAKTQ
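NADH formation kinetics: reaction with 30 uM PGE2 and 1 mM NAD+ (final), 20 nM enzyme, Tris-HCl pH 8 with Tween 20, after 15 min compound preincubation at room temperature. Fluorescence change, last versus first of five reads.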
IMPase Li inh = membrane-permeable IMPase blocker, potentiated with lithium; CHO-M1 cells, IP1 TR-FRET (IP-One), carbachol + lithium; Potency, µM (highest dose often 59.4 µM), most hits filed as inhibitors; hit rate 0.35% among 210,000; active means well fitted inhibition curve with a large enough effect; inconclusive means small, poorly fitted or top-dose-only effect; inactive means no such curve, though single readings can be large or run the other way;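 further: IP1 builds up when IMPase is blocked and the TR-FRET signal falls; nearly all actives have a fitted effect of over 50% in size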
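CHO cells stably expressing M1 receptor (2000/well) were cultured 16–30 h, then exposed to compounds with a small lithium addition for 30 min at 37C. IP1 was measured by TR-FRET competition; AC50 from Hill fits.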
Numbers stand for hits; . = inactive; ? = inconclusive; / = no result given; [ ] = remark or other dose. Sampled rows, rich in hits. Any-hit rate of the full collection: about 11%. Unless noted, the call rests on the fitted dose curve; in most records, active means well fitted inhibition curve with a large enough effect (not every such curve was filed as active); inconclusive means small, poorly fitted or top-dose-only effect, or another doubt; inactive means no such curve, though single readings can be large or run the other way.

SMILES | IMPase cell inh | PNC assembly inh | ALDH1A1 block | HPGD block | IMPase Li inh
Cc1nc2ccccc2c(=O)n1NC(=O)CCC(=O)O | / | / | . | / | .
C/C(=N/N1CCN(c2ccccc2)CC1)c1cccc([N+](=O)[O-])c1 | / | / | . | / | .
CCOc1ccc2c(c1)sc(N)[n+]2Cc1cc(C)cc2cccnc12 | . | -85 | . | . | .
O=C(C1CCN(CCCc2ccccc2)CC1)N1CCCCC1 | . | . | 14µM | . | .
Cc1cc(C(=O)COC(=O)c2n[nH]c3ccccc23)c(C)n1CC1CCCO1 (configuration not stated) | . | ? | . | 28µM | .
COC(=O)CCn1c(C)cc(C(=O)COc2ccccc2C(N)=O)c1C | / | / | . | / | .
COc1ccc(C(OC(=O)c2ccco2)C(=O)NCc2ccco2)cc1 (configuration not stated) | . | ? | . | . | .
CCN(CC)c1ccc(/C=N/Nc2ccccc2)c(O)c1 | . | . | 3.55µM | 28.2µM | .
CCCCC[C@H](O)/C=C/C=C\C/C=C\C/C=C\CCCC(=O)O | / | / | . | . | .
C(=C\c1ccccc1)/CN1CCN(Cc2nc(Cc3ccccc3)no2)CC1 | / | / | 13µM | / | .
Cc1cc(C(=O)CCl)c(C)n1CCc1ccccc1 | / | / | 0.032µM | / | .
CCCc1ccc(OCc2nc(-c3ccc(NC(=O)c4cccs4)cc3)no2)cc1 | / | -90.8 | . | ? | .
O=C(c1ccccc1)c1ccccc1C(=O)N1CCOCC1 | . | . | . | . | .
CC1=C/C(=N\Nc2ccccc2[N+](=O)[O-])CC(C)(C)C1 | / | . | . | . | .
Cn1c(SCc2nc3ccccc3[nH]2)nnc1-c1ccccn1 | . | ? | . | . | .
Cc1cc(C)cc(-n2c(C)nc3cc(C(=O)O)ccc32)c1 | / | / | . | / | .
CC(/C=C/c1ccccc1)=N\Nc1nc(-c2ccccc2)cs1 | . | -85 | ? | . | .
Oc1c(Br)cc(Br)cc1CN(Cc1cc(Br)cc(Br)c1O)C1CCCCC1 | / | / | .[13.5 µM] | . | .
COc1ccc(-c2nc3cc(C(C)C)ccc3o2)cc1NC(=O)COc1ccc(C)cc1C | . | / | / | / | /
NC1=NC(=O)/C(=C/c2cccs2)S1 | . | . | . | . | .
Cc1ccccc1C(=O)Nc1ccc(-c2nc3ccc(C(=O)c4ccccc4)cc3[nH]2)cc1 | . | . | ? | ? | .
Cc1ccc(N2CCN(C(=O)c3ccccc3)CC2)c(C)c1 | . | . | . | . | .
COc1ccc(NC(=O)CSc2nc3c(c(-c4cccs4)c2C#N)CN(C)CC3)cc1OC | . | . | 14µM | . | .
CCN(CC)S(=O)(=O)c1ccc2nnn(OCC(=O)Nc3cccc(C#N)c3)c2c1 | . | . | 14.1µM | . | .
CCOC(=O)Nc1sc(C)c(C)c1C(=O)OCC | / | . | . | . | .
SMILES | IMPase cell inh | PNC assembly inh | ALDH1A1 block | HPGD block | IMPase Li inh
Cc1ccc(N2CCN(C(=S)c3ccc(N(C)C)cc3)CC2)cc1 | . | ? | 7.9µM | 25µM | .
CCCN(CCC)S(=O)(=O)c1ccc(C(=O)N2CCCc3ccccc32)cc1 | . | . | . | . | .
Cc1ccccc1OCc1nc(-c2ccc(NC(=O)c3cccs3)cc2)no1 | / | . | ? | . | .
Cc1ccc(NC(=O)Nc2nc(-c3ccc(C)s3)cs2)cc1 | . | . | . | . | .
COc1ccc(OC)c(CN2CCN(Cc3cccc4ccccc34)CC2)c1 | / | / | ? | / | .
CCn1c(O)c(N=NC2=NC(=O)CS2)c2ccccc21 | . | . | 11µM | . | .
COc1ccc(-c2nc3c(c4c2C[C@H](c2ccccc2)OC4)CN(C(=O)NCCc2c[nH]c4ccccc24)CC3)c(C)c1 | / | / | .[13.5 µM] | . | .
O=C(c1ccc(COc2ccc(Cl)cc2)cc1)N1CCCCC1 | / | / | 28µM | / | .
COc1ccc(-c2cc(C(F)F)n3ncc(C(=O)N4CCCc5ccccc54)c3n2)cc1 | / | / | . | / | .
Cc1nc(SCC(=O)OCc2ccccc2)c2c(=O)n(C)c(=O)n(C)c2n1 | . | . | . | . | .
CCOC(=O)/C(=C\c1ccc(Cl)cc1)c1nc2sc(C)c(C)c2c(=O)[nH]1 | / | . | 25.1µM | 22.4µM | .
O=[N+]([O-])c1ccccc1Oc1ccccc1Cl | / | . | . | 32µM | .
COC(=O)CCc1c(C)nc(N)[nH]c1=O | . | -111.7 | . | . | .
O=C(COC(=O)Cc1ccc(Br)cc1)NCC1CCCCC1 | / | / | . | / | .
Cc1oc(/N=C/c2cccc3ccccc23)c(C#N)c1C | . | . | ? | . | .
CC1=C(C)C(=O)N(c2ccccn2)C1=O | . | ? | . | . | .
CCOC(=O)C(NC(=O)c1ccccc1)(N1CCCC1=O)C(F)(F)F (configuration not stated) | . | -85 | . | . | .
CCCN1C(=O)/C(=C/c2ccccc2OCc2ccc(C(=O)O)cc2)NC1=S | / | / | ? | / | .
COc1ccc(NC(=S)Nc2ccc(OCc3ccccc3)cc2)c(OC)c1 | . | . | 10µM | . | .
Cc1ccc(NC(=O)/C=C/c2ccc3c(c2)OCO3)cc1S(=O)(=O)N1CCOCC1 | / | . | ? | . | .
COc1ccc(CCNC(=O)c2ccc(-c3ccc([N+](=O)[O-])cc3)o2)cc1OC | . | . | 10µM | . | .
CCOc1cc(CNc2ccc3c(c2)CCC3)ccc1OC | . | . | 20µM | . | .
Cc1ccc(C)o1 | / | / | . | . | .
Cc1ccc(O)c(C(=O)c2cnn(C(=O)COc3ccc(Cl)cc3)c2)c1 | / | . | 1.8µM | . | .
CCOC(=O)N1CCN(c2ncnc3c2cnn3-c2ccc(Cl)cc2)CC1 | .[1.84 µM] | . | 4µM | ? | .
CC(C)CNC(=O)c1ccc(Cl)c(Cl)c1 | . | . | . | 22µM | .
Nc1ccc(-c2cc(N)n(-c3ccccc3)n2)cc1 | . | ? | 11.2µM | . | .
CCc1nc2ccccc2n1CC1CC1(Cl)Cl (configuration not stated) | / | / | . | / | .
S=C(NCc1ccccc1Cl)NC1CCCC1 | / | -88 | . | . | .
